Test results taken from the supplement of paper PMC3545927.
Some of the results follow. The true hit rate is not given.

Target: furin, P09958
Experiment: furin cleavage Z-score vs untreated control; higher = more cleavage, active = 3.5 or more, inactive = 1 or less, 8 variable residues between constant flanks
How it was run: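 Purified furin digested bead-held 8-mer peptide–cDNA fusions at 1:10 enzyme:substrate in 0.01 ml of 50 mM HEPES pH 7.5 with CaCl2 and NaCl for 7.5, 15 or 30 min. The cleavage Z-score compares sequencing counts of released DNA with furin-free reactions on a log scale, with lowess adjustment and median absolute deviation scaling.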

Sequence of furin, P09958 (P09958 whole entry): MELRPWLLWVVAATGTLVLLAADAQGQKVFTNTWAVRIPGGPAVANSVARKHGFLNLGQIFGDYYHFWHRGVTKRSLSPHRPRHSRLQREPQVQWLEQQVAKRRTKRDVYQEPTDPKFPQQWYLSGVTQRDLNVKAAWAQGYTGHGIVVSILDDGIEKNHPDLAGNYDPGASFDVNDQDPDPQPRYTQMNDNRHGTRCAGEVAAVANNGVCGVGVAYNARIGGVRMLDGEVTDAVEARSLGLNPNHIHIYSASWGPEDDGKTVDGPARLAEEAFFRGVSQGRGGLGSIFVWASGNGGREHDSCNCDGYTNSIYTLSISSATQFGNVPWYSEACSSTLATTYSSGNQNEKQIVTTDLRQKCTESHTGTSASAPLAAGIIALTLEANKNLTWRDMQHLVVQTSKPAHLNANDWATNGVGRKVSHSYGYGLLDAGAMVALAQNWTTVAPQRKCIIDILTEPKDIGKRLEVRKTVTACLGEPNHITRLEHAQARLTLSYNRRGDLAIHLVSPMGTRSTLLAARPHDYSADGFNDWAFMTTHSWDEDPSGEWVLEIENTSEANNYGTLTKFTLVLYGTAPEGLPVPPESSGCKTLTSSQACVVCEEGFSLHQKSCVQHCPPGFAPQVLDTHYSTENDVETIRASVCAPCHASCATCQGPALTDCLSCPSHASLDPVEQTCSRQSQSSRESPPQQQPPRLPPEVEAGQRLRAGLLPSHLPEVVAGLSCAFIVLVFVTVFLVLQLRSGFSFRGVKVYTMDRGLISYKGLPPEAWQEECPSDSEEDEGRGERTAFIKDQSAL

CATWGADTAAAGNASASA [HC653]
furin cleavage Z-score (7.5 min): -1.68 (inactive) | furin cleavage Z-score (15 min): -0.657 (inactive) | furin cleavage Z-score (30 min): 0.025 (inactive)

CATINYTIFKAGNASASA [HC471]
furin cleavage Z-score (7.5 min): -0.464 (inactive) | furin cleavage Z-score (15 min): -1.13 (inactive) | furin cleavage Z-score (30 min): -1.75 (inactive)

CAKIMSGEVPAGNASASA [HC1094]
furin cleavage Z-score (7.5 min): 0.645 (inactive) | furin cleavage Z-score (15 min): -1.21 (inactive) | furin cleavage Z-score (30 min): -1.34 (inactive)

CACVREGNASAGNASASA [HC275]
furin cleavage Z-score (7.5 min): -1.21 (inactive) | furin cleavage Z-score (15 min): -1.14 (inactive) | furin cleavage Z-score (30 min): -0.496 (inactive)

CATGRRKGRSAGNASASA [FS-1290]
furin cleavage Z-score (7.5 min): 10.3 (active) | furin cleavage Z-score (15 min): 12.1 (active) | furin cleavage Z-score (30 min): 8.69 (active)

CAPCERKGRSAGNASASA [FS-1379]
furin cleavage Z-score (7.5 min): 5.38 (active) | furin cleavage Z-score (15 min): 8.32 (active) | furin cleavage Z-score (30 min): 6.45 (active)

CATGRGKPGIAGNASASA [HC906]
furin cleavage Z-score (7.5 min): -0.769 (inactive) | furin cleavage Z-score (15 min): 0.329 (inactive) | furin cleavage Z-score (30 min): 1.63

CAYCFTPSPVAGNASASA [HC414]
furin cleavage Z-score (7.5 min): -0.826 (inactive) | furin cleavage Z-score (15 min): -2.21 (inactive) | furin cleavage Z-score (30 min): -2.26 (inactive)

CAYTPCSAHLAGNASASA [HC2469]
furin cleavage Z-score (7.5 min): -1.25 (inactive) | furin cleavage Z-score (15 min): -1.32 (inactive) | furin cleavage Z-score (30 min): -1.27 (inactive)

CALMTHFFSVAGNASASA [HC1583]
furin cleavage Z-score (7.5 min): -2.19 (inactive) | furin cleavage Z-score (15 min): -1.38 (inactive) | furin cleavage Z-score (30 min): -1.85 (inactive)

CADEMEECSQAGNASASA [HC1791]
furin cleavage Z-score (7.5 min): 6.21 (active) | furin cleavage Z-score (15 min): -2.13 (inactive) | furin cleavage Z-score (30 min): -5.81 (inactive)

CATPIAAAGQAGNASASA [HC1639]
furin cleavage Z-score (7.5 min): -1.29 (inactive) | furin cleavage Z-score (15 min): -1.26 (inactive) | furin cleavage Z-score (30 min): -1.59 (inactive)

CARKKRFAKQAGNASASA [FS-2692]
furin cleavage Z-score (7.5 min): 5.98 (active) | furin cleavage Z-score (15 min): 8.51 (active) | furin cleavage Z-score (30 min): 8.88 (active)

CARKKRAAGQAGNASASA [FS-1727]
furin cleavage Z-score (7.5 min): 10.8 (active) | furin cleavage Z-score (15 min): 11.8 (active) | furin cleavage Z-score (30 min): 8.92 (active)

CARKKRLEEQAGNASASA [FS-1857]
furin cleavage Z-score (7.5 min): -0.193 (inactive) | furin cleavage Z-score (15 min): 1.1 | furin cleavage Z-score (30 min): 0.0714 (inactive)

CARKKRWAERAGNASASA [FS-3257]
furin cleavage Z-score (7.5 min): 8.39 (active) | furin cleavage Z-score (15 min): 10.8 (active) | furin cleavage Z-score (30 min): 10.8 (active)

CASEMEECSQAGNASASA [HC1797]
furin cleavage Z-score (7.5 min): 1.23 | furin cleavage Z-score (15 min): -0.566 (inactive) | furin cleavage Z-score (30 min): 0.242 (inactive)

CALEMEECSQAGNASASA [HC1785]
furin cleavage Z-score (7.5 min): 0.133 (inactive) | furin cleavage Z-score (15 min): 0.777 (inactive) | furin cleavage Z-score (30 min): -0.27 (inactive)

CARKMRDDERAGNASASA [FS-1904]
furin cleavage Z-score (7.5 min): 0.00727 (inactive) | furin cleavage Z-score (15 min): -0.39 (inactive) | furin cleavage Z-score (30 min): -1.4 (inactive)

CACLLLLAAGAGNASASA [HC1658]
furin cleavage Z-score (7.5 min): -0.897 (inactive) | furin cleavage Z-score (15 min): -1.64 (inactive) | furin cleavage Z-score (30 min): -0.912 (inactive)

CACDVVCCSMAGNASASA [HC2120]
furin cleavage Z-score (7.5 min): -0.0436 (inactive) | furin cleavage Z-score (15 min): -0.677 (inactive) | furin cleavage Z-score (30 min): -0.296 (inactive)

CATTPCSGSNAGNASASA [HC1941]
furin cleavage Z-score (7.5 min): -1.17 (inactive) | furin cleavage Z-score (15 min): -0.013 (inactive) | furin cleavage Z-score (30 min): -0.852 (inactive)
